Active and inactive are the calls of the source.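 How the source made its calls, unless noted: active means mean z-score across replicates of 1.96 or higher in either the MELAS or the Rieske mutant cell line; inactive means the rest.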
Legend:
[1] = viability loss with induced miR-34 in A549 – imaging, A549 dox-inducible miR-34, nuclei and caspase counts, primary screen (AID 1347080;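 active means compounds whose cell count with miR-34 switched on is under 0.7 times the count with it off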); settings: A549 miR-34 inducible, Hoechst nuclei count, 48 h
[2] = MELAS cybrid and Rieske KO viability enhancers – cell-based, MELAS cybrids, Rieske KO mouse fibroblasts, CellTiter-Glo, primary screen (AID 1508586); settings: low glucose;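 further: z relative to plate mean and SD of compound and empty wells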
[3] = stronger effect = lower value, cell number ratio, induced over uninduced
[4] = measured here: relative caspase fold change +Dox/-Dox
[5] = measured here: total cells with miR-34 induction, stronger effect = lower value
[6] = measured here: total cells without miR-34 induction
[7] = MELAS cybrid survival, CellTiter-Glo 48 h, stronger effect = higher value
[8] = Rieske KO mouse fibroblast survival, CellTiter-Glo 72 h
Further: test concentration not given here.

SMILES | fold change [1, 3] | fold change [1, 4] | cell count [1, 5] | cell count [1, 6] | z-score [2, 7] | z-score [2, 8]
CCNC(=O)c1[nH]nc(-c2cc(Cl)c(O)cc2O)c1-c1ccc(OC)cc1 | 1.1 (inactive) | 0.416 | 3020 | 2740 | 2.3 (active) | -0.612
Cn1cc(C=CC(=O)c2cccc(F)c2)cc1C=CC(=O)NO | 0.9 (inactive) | 1.19 | 7610 | 8450 | -0.416 (inactive) | 0.68
NC1(C(=O)NC(CCO)c2ccc(Cl)cc2)CCN(c2ncnc3[nH]ccc23)CC1 (configuration not stated) | 1.01 (inactive) | 0.36 | 7310 | 7200 | -0.334 (inactive) | -0.0673
O=C(C=Cc1ccc2ccccc2n1)c1ccncc1 | 0.681 (active) | 0.506 | 2580 | 3790 | 0.232 (inactive) | 1.5
CC(C)N(CCC(c1ccccc1)c1cc(CO)ccc1O)C(C)C (configuration not stated) | 0.934 (inactive) | 1.04 | 9810 | 10500 | -0.366 (inactive) | 0.299
CC1(C)C(O[C@H]2OC(C(=O)O)C(O)C(O)C2O[C@@H]2OC(C(=O)O)C(O)C(O)C2O)CC[C@@]2(C)[C@H]3C(=O)C=C4[C@@H]5C[C@@](C)(C(=O)O)CC[C@]5(C)CC[C@@]4(C)[C@]3(C)CC[C@@H]12 (some centres not stated) | 0.946 (inactive) | 0.91 | 7600 | 8030 | -0.278 (inactive) | -0.114
COC(=O)NC(C)CNc1nccc(-c2cn(C(C)C)nc2-c2cc(Cl)cc(NS(C)(=O)=O)c2F)n1 (configuration not stated) | 0.982 (inactive) | 0.272 | 5200 | 5290 | 0.61 (inactive) | 1.4
Cc1cc2c(C(=O)NCC(C)c3ccccc3)c(O)c(O)cc2c(O)c1-c1c(C)cc2c(C(=O)NCC(C)c3ccccc3)c(O)c(O)cc2c1O (configuration not stated) | 1.07 (inactive) | 0.503 | 2050 | 1910 | -0.836 (inactive) | -6.52
CC(C)=CCC[C@](C)(OC1OC(COC2OCC(O)C(O)C2O)C(O)C(O)C1O)C1CC[C@]2(C)[C@@H]1C(O)C[C@H]1[C@@]3(C)CCC(OC4OC(CO)C(O)C(O)C4O)C(C)(C)[C@@H]3CC[C@]12C (some centres not stated) | 0.96 (inactive) | 0.422 | 7600 | 7910 | -0.238 (inactive) | 0.0165
OCCOc1ccc(C(=C(CCCl)c2ccccc2)c2ccccc2)cc1 | 0.979 (inactive) | 0.793 | 9190 | 9380 | -0.333 (inactive) | -0.092
O=C(O)C(Cc1ccccc1[N+](=O)[O-])=NNC1=NC(c2ccc(Cl)c(Cl)c2)CS1 (configuration not stated) | 0.88 (inactive) | 0.284 | 6240 | 7100 | -0.273 (inactive) | 0.221
O=CC(O)C(O)C(O)C(O)CO (configuration not stated) | 0.892 (inactive) | 0.805 | 8030 | 9000 | -0.158 (inactive) | -0.000567
O=C(Nc1ccccc1)N1CCN(c2nc(-c3ccccc3)ns2)CC1 | 1.02 (inactive) | 0.483 | 7250 | 7080 | -0.215 (inactive) | 0.0401
CC1(C)S[C@@H]2C(NC(=O)C(N)c3ccccc3)C(=O)N2C1C(=O)O (some centres not stated) | 0.917 (inactive) | 0.571 | 8070 | 8800 | -0.241 (inactive) | -0.225
CCC1=CC2CN(C1)Cc1c([nH]c3ccccc13)[C@@](C(=O)OC)(c1cc3c(cc1OC)N(C)[C@@H]1[C@@]34CCN3CC=C[C@@](CC)(C(OC(C)=O)[C@]1(O)C(=O)OC)[C@@H]34)C2 (some centres not stated) | 1.11 (inactive) | 0.608 | 1810 | 1620 | 2.06 (active) | -0.337
CCOC(=O)C1=C(N)Oc2ccc(Br)cc2[C@H]1C(C#N)C(=O)OCC (some centres not stated) | 0.989 (inactive) | 0.887 | 5900 | 5960 | -0.334 (inactive) | 0.811
CC(C)(C(=O)NCC(F)(F)C(F)(F)F)C(=O)NC1C(=O)Nc2ccccc2-c2ccccc21 (configuration not stated) | 0.97 (inactive) | 0.87 | 7630 | 7860 | -0.378 (inactive) | 0.321
CC(=O)C1CC[C@H]2[C@@H]3CC=C4CC(O)CC[C@]4(C)[C@@H]3CC[C@]12C (some centres not stated) | 0.983 (inactive) | 0.867 | 7780 | 7910 | -0.328 (inactive) | 0.251
CCN1CCN(C(=O)NC(C(=O)NC2C(=O)N3C2SC(C)(C)C3C(=O)O)c2ccccc2)C(=O)C1=O (configuration not stated) | 0.885 (inactive) | 1.67 | 8860 | 10000 | -0.177 (inactive) | -0.164
CCC(=O)NCCC1CCc2ccc3c(c21)CCO3 (configuration not stated) | 0.931 (inactive) | 4.33 | 8720 | 9370 | -0.89 (inactive) | 0.046
CCC[C@@H]1OC2C[C@H]3[C@@H]4CCC5=CC(=O)C=C[C@]5(C)[C@@H]4C(O)C[C@]3(C)[C@@]2(C(=O)CO)O1 (some centres not stated) | 1.01 (inactive) | 0.72 | 3350 | 3330 | -0.541 (inactive) | -0.57
O=C(CSc1nc2c(c(=O)n1-c1ccccc1)SCC2)Nc1ccc(-c2ccccc2)cn1 | 0.945 (inactive) | 0.349 | 7310 | 7740 | -0.49 (inactive) | 0.404

Reference: PubChem BioAssay
